This is a sample that favours compounds with a hit; in the whole collection about 1.3% have one here.
S1P2 blocker = human S1P2 receptor antagonists, primary screen, cell-based | inhibition, % at 5 µM | cell-based S1P2 antagonist assay, inhibition at 5 uM | actives 0.21% (n = 97,000); in the data active = inhibition above about 45%;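 also: CRE beta-lactamase reporter cells expressing human S1P2 stimulated with S1P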
GALR2 ag = GALR2 receptor agonists, primary screen, cell-based. AID 803, 2007. activation, % (no concentration beside the values). Galanin receptor type 2 (Homo sapiens), O43603. actives 0.48% (n = 140,000). GALR2-expressing cells, agonist activation read-out; in the data active = activation above about 5%, passing the limit was not always enough
Target sequence (O43603 whole entry, looked up): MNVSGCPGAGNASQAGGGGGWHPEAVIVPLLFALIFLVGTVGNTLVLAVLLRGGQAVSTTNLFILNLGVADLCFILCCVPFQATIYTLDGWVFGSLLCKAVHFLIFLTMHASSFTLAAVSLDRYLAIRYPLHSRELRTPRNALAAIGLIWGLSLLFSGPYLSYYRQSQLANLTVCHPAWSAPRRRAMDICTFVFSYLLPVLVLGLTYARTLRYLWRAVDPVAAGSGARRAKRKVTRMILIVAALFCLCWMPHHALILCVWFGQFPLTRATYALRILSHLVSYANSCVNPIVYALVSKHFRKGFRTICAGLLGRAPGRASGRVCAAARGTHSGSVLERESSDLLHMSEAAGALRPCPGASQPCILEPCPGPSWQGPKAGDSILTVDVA
S1P2 ag = S1P2 receptor agonists, primary screen, cell-based; activation, % at 4.5 µM; AID 729, 2007; Sphingosine 1-phosphate receptor 2 (Homo sapiens), O95136; actives 0.46% (n = 97,000); S1P2-expressing cell line, agonist reporter read-out; in the data active = activation above about 16%
GALR2 antag = GALR2 antagonists in receptor-expressing cells, primary screen | actives 0.39% (n = 140,000) | antagonist mode | Galanin receptor type 2 (Homo sapiens), O43603 | AID 828, 2007 | inhibition, % at 4 µM;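 also: cells stimulated with galanin 1-16 at roughly its EC80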
Smad3 FoxH1 inh = Smad3/FoxH1 peptide binding inhibitors, primary screen, biochemical, TR-FRET | TR-FRET Smad3/Dy647-FoxH1 peptide binding, europium anti-His | inhibition, % at 25 µM | actives 0.29% (n = 88,000) | AID 630, 2007;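 active = compounds that reduce the energy-transfer binding signal between the protein and its labelled peptide by more than half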
Candida biofilm = clotrimazole potentiators killing Candida biofilms, primary screen, with clotrimazole, Alamar Blue | C. albicans biofilm + clotrimazole | inhibition, % at 6 µM | actives 0.14% (n = 85,000) | AID 834, 2007;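 active = inhibition above 20%; inactive = inhibition below 20%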;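 also: preformed 24 hr biofilms exposed to compound for 48 hr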
GALR2 ag confirm = GALR2 agonists, retest of hits, confirmation, cell-based; actives 10% (n = 460); GALR2-expressing cells, agonist activation; shares compounds with GALR2 ag; activation, % at 5.6 µM; AID 864, 2007; in the data active = activation above about 8.4%
BLA act counter = activators of NFAT-driven beta-lactamase reporter, confirmation, counter-screen for GALR2 agonist project, CHO NFAT-bla cells, FRET readout; shares compounds with GALR2 ag; beta-lactamase FRET activation; activation, % at 5.6 µM; actives 10% (n = 460);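 active = activation above the screen-wide mean activation plus 3 SD, cut at about 8% in these data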
GALR2 blk conf = GALR2 antagonists, retest of hits, confirmation, cell-based | shares compounds with GALR2 antag | GALR2-expressing cells, antagonist mode, inhibition | inhibition, % at 4 µM | actives 60% (n = 480);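 also: cells stimulated with galanin at about its EC80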
BLA inhib ctr = inhibitors of NFAT-driven beta-lactamase reporter, confirmation, counter-screen for GALR2 antagonist project, CHO NFAT-bla cells, FRET readout | inhibition, % at 4.2 µM | shares compounds with GALR2 antag | actives 36% (n = 480) | thapsigargin-stimulated;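 active = inhibition above the mean inhibition across tested compounds plus 3 SD, cut at about 27% in these data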
Hits are given with their value; 0 = inactive; - = no result given. Rule as the data show it, unless noted: active = inhibition above about 27%; inactive = the rest.

SMILES	S1P2 blocker	GALR2 ag	S1P2 ag	GALR2 antag	Smad3 FoxH1 inh	Candida biofilm	others
COc1ccc(C(=O)O[C@@H]2CC[C@@]3(C)[C@@H]4CC[C@@H]5[C@@]6(O)C[C@@H](O)[C@@]7(O)[C@@H](CN8C[C@H](C)CC[C@H]8[C@]7(C)O)[C@]6(O)C[C@@]53O[C@@]42O)cc1OC	-	-	-	-	0	-
CCNC(C)(C)[C@@H](SS)c1ccc(Br)cc1	-	-	-	-	96	-
NCCc1c[nH]c2ccc(OC(=O)C(=O)O)cc12	-	-	-	-	0	-
CCOC(=O)c1c(N)n(Cc2ccco2)c2nc3ccccc3nc12	0	0	0	0	0	0
C=CCn1c(O)c(/C=C2/C=CC=N2)c(=O)[nH]c1=O	-	0	-	35	-	-	GALR2 blk conf=0;BLA inhib ctr=0
c1nc(N2CC2)c2cnn([C@@H]3CCCCO3)c2n1	-	-	-	-	0	-
O=C(O)C[SH+]CC(=O)O.O=C(O)C[SH+]CC(=O)O.[Cu]	-	-	-	-	0	-
O=P(O)(O)CCP(=O)(O)O	-	-	-	-	0	-
N#Cc1cc2c(nc1SCC(=O)Nc1cc(Cl)ccc1Cl)C1CCN2CC1	0	0	0	0	0	0	GALR2 ag confirm=0;BLA act counter=0
COc1cc2c(cc1OC)[C@@]13CCN4C=C5CCO[C@H]6CC(=O)N2[C@H]1[C@H]6[C@H]5C[C@H]43	-	-	-	-	0	-
O=C(COc1ccccc1)Nc1ccc(Cl)cc1C(=O)c1ccccc1	-	0	-	0	-	-
CC(=O)OC1(c2ccc(C)cc2)CN2CCC1c1ccccc12 (centres undefined)	0	0	0	39	0	0	GALR2 blk conf=0;BLA inhib ctr=0
CCN(c1ccc(C(O)(C(=O)OC)C(F)(F)F)cc1)S(=O)(=O)c1ccccc1 (centres undefined)	-	16	-	0	0	0	GALR2 ag confirm=0;BLA act counter=0
CC(C)=C[C@H]1[C@H](C(=O)OCc2cc3c(cc2Cl)OCO3)C1(C)C	-	-	-	-	0	-
CC(C)c1ccc(C(O)(C(=O)O)c2ccc(C(C)C)cc2)cc1	-	-	-	-	0	-
C[As+](C)(c1ccc(Br)c([N+](=O)[O-])c1)c1ccc(Br)c([N+](=O)[O-])c1.O=[N+]([O-])O	-	-	-	-	0	-
O=C(Nc1ccc(Cl)cc1)Nc1nccs1	0	0	53	0	0	0
CC(=O)OC(C)(C)/C=C/C(=O)[C@](C)(O)[C@H]1[C@H](O)C[C@@]2(C)[C@@H]3CC=C4[C@H](C[C@H](O)C(=O)C4(C)C)[C@]3(C)C(=O)C[C@]12C	-	0	-	72	-	-	GALR2 blk conf=87;BLA inhib ctr=102
Cc1cccn2c(=O)c3c(nc12)N1CCC(Cc2ccccc2)CC1C1(C3)C(=O)N(C)C(=O)N(C)C1=O (centres undefined)	0	0	17	0	0	0
Nc1c(C(=O)NCc2ccco2)c2nc3ccccc3nc2n1Cc1ccccc1	-	5.1	-	0	-	-
Nc1cc(Cl)c2nonc2c1[N+](=O)[O-]	-	0	-	37	-	-	GALR2 blk conf=35;BLA inhib ctr=0
O=C(CCCN1CCC2(CC1)C(=O)NCN2c1ccccc1)c1ccc(F)cc1	-	16	-	0	0	0	GALR2 ag confirm=8.8;BLA act counter=14
COc1ccc(OCC(=O)Nc2ccc(Cl)cc2C(=O)c2ccccc2)cc1	0	0	0	0	-	-	GALR2 ag confirm=0;BLA act counter=0
CN(C)[C@@H]1C(=O)C(C(N)=O)=C(O)[C@]2(O)C(=O)C3=C(O)c4c(O)cccc4[C@](C)(O)[C@H]3C[C@@H]12	-	-	-	-	96	-
COc1cc(/C=C/[N+](=O)[O-])ccc1O	-	0	-	52	-	-	GALR2 blk conf=55;BLA inhib ctr=0
SMILES	S1P2 blocker	GALR2 ag	S1P2 ag	GALR2 antag	Smad3 FoxH1 inh	Candida biofilm	others
CN1C(=O)C(=Cc2ccccc2OCc2ccccc2Cl)C(=O)N(C)C1=O	-	0	-	0	-	-
Nc1c(C(=O)NCc2ccco2)c2nc3ccccc3nc2n1CCN1CCOCC1	0	0	0	0	0	0
C[C@@H]1O[C@H](O[C@H]2C[C@@H](O)[C@]3(CO)[C@@H]4[C@@H](O)C[C@]5(C)[C@@H](C6=CC(=O)OC6)CC[C@@]5(O)[C@H]4CC[C@@]3(O)C2)[C@@H](O)[C@H](O)[C@H]1O	-	-	-	-	0	-
Nc1c(C(=O)NCc2ccco2)c2nc3ccccc3nc2n1Cc1ccc(F)cc1	0	28	48	0	0	0
ClCC[N+]12CC[N+](CCCl)(CC1)C2 (tested in a mixture with another compound)	-	-	-	-	0	-
CN(C)CCc1nc2ccccc2c(=O)n1-c1ccccc1	0	32	0	0	0	0	GALR2 ag confirm=0;BLA act counter=0
COc1cc(/C=C(/C)[N+](=O)[O-])ccc1OCc1ccccc1Cl	-	11	-	0	-	-	GALR2 ag confirm=0;BLA act counter=0
CC1(C)CCC(C)(C)c2c1ccc(O)c2Cc1c(O)ccc2c1C(C)(C)CCC2(C)C	-	-	-	-	0	-
CN1C(=O)N(C)C(=O)C2(Cc3c(nc4ccccn4c3=O)N3CCC(Cc4ccccc4)CC32)C1=O (centres undefined)	-	-	-	-	0	0
O.O.[NH-]C1(C(=O)O)CCCC1.[NH-]C1(C(=O)O)CCCC1.[Ni+2]	-	-	-	-	0	-
O=C(Nc1ccc([As](=O)(O)O)cc1)Nc1cccc(Cl)c1Cl	-	-	-	-	0	-
NC[C@@H](O)CSP(=O)(O)O	-	-	-	-	0	-
COc1ccc(Cn2c(N)c(C(=O)NCc3ccco3)c3nc4ccccc4nc32)cc1	0	13	0	0	0	0	GALR2 ag confirm=8.6;BLA act counter=16
